The record followed here is the supplement of paper PMC6555819.

This experiment relates to VDR homodimer (NR concentration 270 nM). Kind of experiment: PBM binding z-score (relative to random genomic background probes); higher = stronger binding; sequences stand for … in GC…GCGATTGACAGCGTAGAATGAAGG
The method in brief:
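Regression normalization was applied to scanned fluorescence from custom Agilent 4×180K protein-binding microarrays. Before scanning, arrays were incubated 1 h with ligand-free nuclear receptor dimers, and binding was detected with antibodies against each partner (one per run). Binding z-scores use the random background probes as reference.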
As for TCTTGTAGATCAATAGAGGTTAATAAAGTGCGCT, the PBM binding z-score is 0.459.

Sequence GGAACGAGGGCAAGTTGATATCAGAGTTTGATGG gave a PBM binding z-score of 2.21.

The sequence CGTCAAAGTTCAACTAAGGTAACGTGAAGCACGC registered a PBM binding z-score of 3.84.

The sequence CTCGAAAGGTCGTGCTCAGGTGTGTATACCAAAC displayed a PBM binding z-score of 0.893.

For the sequence TCTAGTTGGTCACGGAGGTCACACATGACGGGTA, the PBM binding z-score was found to be 3.54.

Consider CCGACTGGGGCATAAGGTTACCATAAGCCAGCCC, for which the PBM binding z-score is -0.0146.

Turning to TAGCCTAGGTCATGGGCTAGTATACCACGCGAAC, the PBM binding z-score came out at 0.156.

As for CCTTCCGGGTCAAGGTTATAGCACGGGTGGTACG, the PBM binding z-score came to 1.72.

The sequence TCATATAGGTCATACAGGTGAAAGTCGGCATCTA registered a PBM binding z-score of 1.81.

Take ACTATTAGTTGACTTAGGGCAAACGATACGACGC: the PBM binding z-score was -0.123.

GAAACGAGGGCAAAGTTGATAGCATCTGTCGACG yielded a PBM binding z-score of 1.13.

For ACAGACAGGTGACTGAAGGTAACTCAGCTGGACG, the PBM binding z-score was -0.657.

In turn, TGAAGGAGGTTATAAGATCAGGGAACGTTGCAAA had a PBM binding z-score of 0.219.

TATTGTAGATCAAGCAGGTTAAGAAAGCCTGAGT: the PBM binding z-score stood at 0.132.

TGTCAAAGTTCAAAGGTAACTTAAGTATCCACAC registered a PBM binding z-score of 4.03.

Consider TCTTGTAGATCAAAGGTTACGAAAGCCGAAGCCT, for which the PBM binding z-score is -0.125.

ATATGTAGGTTAAGGGCCATTCAGGTTGGTTCGC: the PBM binding z-score is 1.15.

For the sequence TCTGCTAGGTCCGTTGGTCAGCTAACGAGCTGCC, the PBM binding z-score was -0.592.

Take CGTCAAAGTTCAAATAAGGTAACGTAAAGCACGC: the PBM binding z-score is 4.33.

For TCTATTAGTTGATTCGGGCAACCGAAACAGCGGA, the PBM binding z-score came out at 0.228.

The sequence CATACAGGATCAGCTAGGCCAGAGTAGGGACGGC yielded a PBM binding z-score of 0.0286.

For ACAGGCAGGTGAGTGAAGGTAACTCAGCTGGACG, the PBM binding z-score was -0.884.

As for CGTCCTAGGTCAGAGAGGTCAGTGAATGCCGAGT, the PBM binding z-score was determined as 3.9.

For CAGACTAGGTCAGGGCCAGTATAGGAGGAACGTT, the PBM binding z-score is -0.295.

Regarding GCGACCGGGGCATCAGCAGGTTACCATAACTTAA, the PBM binding z-score is -0.185.

Take TCGAGTAGGTTAGTCGGTGCATTCAGCCAACATA: the PBM binding z-score was 0.902.

In the case of TAGTCTAGGTCATTGGGCCAGTATAGTACGCATC, the PBM binding z-score turned out to be 1.87.

Regarding CTCGAAAGGTGGGTTGAGGTGAGTATACGGATAA, the PBM binding z-score worked out at 0.756.

Turning to CCTACCGGGCCAAAAAGGTCATTGATGCCGATAA, the PBM binding z-score was found to be 3.13.

Sequence ACTATTAGTTGACTTAGGGCGACCGATACGACGC returned a PBM binding z-score of 0.166.

Consider GGATCGAGGGCATTCGAGTTGATAGCATGGCGAT, for which the PBM binding z-score is 3.49.

Consider ATCGAAAGGCCGAAGGTGAGTATACCCACCCGAA, for which the PBM binding z-score is -0.679.

In turn, ATATGTAGGTTGCATCCGGGTCATTCAGGCTATG came in with a PBM binding z-score of 2.66.

Regarding TAGCCTAGGTCATTGGGCCAGCATAGTACGCATC, the PBM binding z-score was found to be 0.817.

With ACAGAAAGGTGATGAAGGTAACTCAGGCTATCAT, the PBM binding z-score is -0.00913.

CCTCGGAGGACAGAAGGTCAGCGCTGTCCGCTTT showed a PBM binding z-score of 0.0447.

With CCTGCTAGGTCAATGGTCATCTAAAGCAGCTCGC, the PBM binding z-score was 0.333.

Sequence CCCTACGGGTCACGAGGTTATAGCACGACGAGCG had a PBM binding z-score of 1.66.

As to GCTTGTAAATCAAGGTTAAGAAAGACTAAGCTAA, the PBM binding z-score is -0.374.

As for CATACAGGGTCAGCTAGGCCATAGTAGGGACGGC, the PBM binding z-score came out at 1.1.
